Data published in PubChem BioAssay.
Activity calls are given as the source filed them. Unless noted, how the calls were made is not given here.

How the values were obtained:
[1] = HepG2 liver cancer cell viability effects, profiling panel, resazurin fluorescence, 24 h, PK04 Diversity Set (AID 1172); conditions: higher = more signal
[2] = basal S. cerevisiae growth modulation, no modifier, primary screen, OD600, strain BY4716, 24 h, basal condition (AID 1173); conditions: OD600, 24 h, higher = more signal, called active from +8 up or from −8 down
[3] = MM1S myeloma cell viability, profiling panel, resazurin fluorescence, basal, 24 h, PK04 Diversity Set (AID 1174); conditions: higher = more signal, called active from +8 up or from −8 down;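 further: MM1S multiple myeloma cell line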
[4] = target: Dihydroorotate dehydrogenase (quinone), mitochondrial (Plasmodium falciparum (isolate 3D7)) (UniProt Q08210); assay: PfDHODH enzyme inhibitors, primary screen, biochemical, C-terminal His tag, absorbance 600 nm (AID 1175); conditions: DCIP absorbance 600 nm, higher = more signal, called active from +8 up or from −8 down;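 further: recombinant parasite enzyme with a five histidine tag at its C terminus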
Dihydroorotate dehydrogenase (quinone), mitochondrial (Plasmodium falciparum (isolate 3D7)), sequence (Q08210 whole entry, looked up): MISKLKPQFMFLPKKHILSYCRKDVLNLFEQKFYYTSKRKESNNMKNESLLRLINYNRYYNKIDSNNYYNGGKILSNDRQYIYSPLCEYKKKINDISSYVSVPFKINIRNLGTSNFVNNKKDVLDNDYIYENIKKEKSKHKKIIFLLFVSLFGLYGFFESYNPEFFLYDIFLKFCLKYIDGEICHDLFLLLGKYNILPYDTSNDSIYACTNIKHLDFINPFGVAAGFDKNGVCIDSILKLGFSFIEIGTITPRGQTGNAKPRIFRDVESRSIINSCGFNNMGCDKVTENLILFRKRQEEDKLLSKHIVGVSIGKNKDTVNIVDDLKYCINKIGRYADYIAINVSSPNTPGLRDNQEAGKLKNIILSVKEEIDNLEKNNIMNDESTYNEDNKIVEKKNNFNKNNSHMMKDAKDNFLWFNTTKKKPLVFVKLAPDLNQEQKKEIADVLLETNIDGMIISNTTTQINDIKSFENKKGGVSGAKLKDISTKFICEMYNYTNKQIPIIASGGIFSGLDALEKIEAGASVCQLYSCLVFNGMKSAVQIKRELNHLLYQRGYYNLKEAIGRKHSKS

[5] = P. aeruginosa biofilm formation inhibitors, primary screen, strain PAO1, LB-PBS medium, absorbance 600 nm (AID 1176); conditions: P. aeruginosa PAO1 growth/biofilm, A600, 12 h; higher = more signal
[6] = S. cerevisiae RM11-1a growth modifiers, primary screen, strain RM11-1a, OD600, basal, 24 h (AID 1177); conditions: OD600, 24 h, higher = more signal, called active from +8 up or from −8 down;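 further: cultures grown under basal conditions with no added stressor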
[7] = E. coli acrAB mutant growth effects, primary screen, E. coli filamentation inducers, strain DRC39, OD650, 24 h (AID 1178); conditions: higher = more signal, called active from +8 up or from −8 down;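 further: growth measured as culture turbidity by optical density at 650 nm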
[8] = E. coli acrAB mutant growth effects, primary screen, E. coli filamentation inducers, strain DRC39, OD650, 48 h (AID 1179);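 further: screen aims at cell division blockers that make cells filament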; conditions: E. coli DRC39 delta-acrAB growth, higher = more signal, called active from +8 up or from −8 down
[9] = RPMI8226 myeloma cell viability, profiling panel, resazurin fluorescence, basal, 24 h, PK04 Diversity Set (AID 1180); conditions: higher = more signal;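 further: RPMI8826 multiple myeloma cell line at 5000 cells per well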
[10] = target: E3 ubiquitin-protein ligase XIAP (Homo sapiens) (UniProt P98170); assay: XIAP binders, primary screen, biophysical, small-molecule microarray, fluorescence 635 nm (AID 1181); conditions: small-molecule microarray binding, higher = more signal;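 further: score merges 667 nm emission and signal to noise over triplicate slides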
E3 ubiquitin-protein ligase XIAP (Homo sapiens), sequence (P98170 whole entry, looked up): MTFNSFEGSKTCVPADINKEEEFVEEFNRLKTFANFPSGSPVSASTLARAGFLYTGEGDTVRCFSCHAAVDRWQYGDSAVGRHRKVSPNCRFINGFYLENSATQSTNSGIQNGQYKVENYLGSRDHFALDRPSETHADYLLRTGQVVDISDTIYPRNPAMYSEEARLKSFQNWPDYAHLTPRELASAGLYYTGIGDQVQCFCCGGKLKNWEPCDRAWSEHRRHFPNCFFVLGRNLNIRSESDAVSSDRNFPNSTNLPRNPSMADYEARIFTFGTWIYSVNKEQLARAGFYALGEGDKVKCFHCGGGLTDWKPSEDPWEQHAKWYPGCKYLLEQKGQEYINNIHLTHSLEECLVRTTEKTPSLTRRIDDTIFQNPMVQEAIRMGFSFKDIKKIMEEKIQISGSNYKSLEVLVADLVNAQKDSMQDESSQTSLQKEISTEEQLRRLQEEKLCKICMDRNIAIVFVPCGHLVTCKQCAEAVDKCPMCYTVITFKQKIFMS

[11] = tested on: XIP peptide (Xip251-270) binding; assay: small-molecule binders of XIP peptide, primary screen, biochemical, small-molecule microarray, fluorescence 635/667 nm, 0.1 µg/mL protein (AID 1182); conditions: fluorescent protein binding, 635 nm, higher = more signal, called active from +8 up or from −8 down
[12] = tested on: XIP peptide (Xip251-270); assay: small-molecule binders of XIP peptide, primary screen, biochemical, small-molecule microarray, fluorescence 635/667 nm, 0.5 µg/mL protein (AID 1183); conditions: small-molecule microarray binding, fluorescence 635 nm; higher = more signal
[13] = Plasmodium falciparum growth inhibition, primary screen, strain 3D7, DAPI fluorescence, 100 nL (AID 1184);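 further: parasites grown inside human red blood cells in medium with human serum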; conditions: P. falciparum 3D7 growth, 3 d, higher = more signal
[14] = target: Homeobox protein Hox-A13 (Mus musculus) (UniProt Q62424); assay: inhibitors of HoxA13-DNA binding, primary screen, biochemical, fluorescence polarization, labeled oligonucleotide (AID 1185); conditions: 15 min, higher = more signal, called active from +8 up or from −8 down
Homeobox protein Hox-A13 (Mus musculus), sequence (Q62424 whole entry, looked up): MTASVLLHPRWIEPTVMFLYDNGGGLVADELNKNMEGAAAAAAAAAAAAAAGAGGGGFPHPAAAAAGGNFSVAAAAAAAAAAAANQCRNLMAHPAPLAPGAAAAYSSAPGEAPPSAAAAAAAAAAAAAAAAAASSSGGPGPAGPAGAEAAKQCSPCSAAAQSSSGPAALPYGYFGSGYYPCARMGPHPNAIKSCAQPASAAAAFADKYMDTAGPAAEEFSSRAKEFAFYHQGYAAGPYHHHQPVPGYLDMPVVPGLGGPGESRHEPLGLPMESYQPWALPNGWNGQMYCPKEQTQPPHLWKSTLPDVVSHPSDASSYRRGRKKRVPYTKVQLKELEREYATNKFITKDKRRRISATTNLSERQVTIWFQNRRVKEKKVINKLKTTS

[15] = inhibitors of hydroxyurea-induced Chk1 phosphorylation, primary screen, imaging, HeLa, phospho-Chk1 antibody, percent positive cells (AID 1186); conditions: hydroxyurea-induced phospho-Chk1 immunofluorescence imaging, higher = more signal
[16] = inhibitors of hydroxyurea-induced Chk1 phosphorylation, primary screen, imaging, HeLa, phospho-Chk1 nuclear intensity (AID 1187); conditions: hydroxyurea-induced phospho-Chk1 immunofluorescence imaging, higher = more signal

Structure (SMILES)	z-score [1]	z-score [2]	z-score [3]	composite z-score [4]	z-score [5]	z-score [6]	z-score [7]	z-score [8]	z-score [9]	composite z-score [10]	composite z-score [11]	composite z-score [12]	z-score [13]	z-score [14]	z-score [15]	z-score [16]
CC(C)CNC(=O)[C@@H]1c2ccccc2C(=O)N(Cc2ccccc2Cl)[C@H]1c1ccc(CO)cc1	0.611	-0.161 (inactive)	0.552 (inactive)	-0.0116 (inactive)	0.0435 (inactive)	-0.239 (inactive)	0.219 (inactive)	0.303 (inactive)	0.943	0.199	0.0394 (inactive)	0.8	0.134	-1.47 (inactive)	0.0107 (inactive)	0.499 (inactive)
C=CCOC(=O)[C@H]1[C@@H]2C(=O)O[C@@H](c3ccccc3)[C@@H](c3ccccc3)N2[C@@H](c2ccc(OCCOC(=O)[C@H]3C[C@H]4C(=O)NCC(=O)N4[C@H]3c3ccc(O)cc3)cc2)[C@]12C(=O)Nc1ccc(I)cc12	0.0134	1.27 (inactive)	0.478 (inactive)	0.383 (inactive)	2.83 (inactive)	1.7 (inactive)	0.157 (inactive)	0.987 (inactive)	0.642	-0.0351	-0.256 (inactive)	0.7	-1.83	2.46 (inactive)	-1.06 (inactive)	-1.08 (inactive)
COCCOC(=O)N1C(=O)[C@@]2(c3cc(C#Cc4ccc(OC)cc4)ccc31)[C@H](C(=O)N1CCCCCCC1)[C@H]1C(=O)O[C@H](c3ccccc3)[C@H](c3ccccc3)N1[C@@H]2c1ccccc1OCCO	-0.107	1.88 (inactive)	-0.0216 (inactive)	-0.267 (inactive)	2.36 (inactive)	3.2 (inactive)	-0.609 (inactive)	-0.399 (inactive)	-0.429	0.89	1.65 (inactive)	0.728	-2.15	4.81 (inactive)	-0.0224 (inactive)	0.504 (inactive)
COc1ccc([Si](C)(C)[C@@H]2[C@@H](CC(=O)N(CCO)Cc3ccccc3)O[C@]3(C(=O)N(Cc4ccc(N5CCC5=O)cc4)c4ccccc43)[C@H]2C)cc1	0.278	0.144 (inactive)	-0.604 (inactive)	-1.44 (inactive)	1.2 (inactive)	0.67 (inactive)	0.505 (inactive)	0.358 (inactive)	-1.66	-0.0151	3.33 (inactive)	0.443	-0.767	-1.08 (inactive)	0.366 (inactive)	0.971 (inactive)
C[C@H]1C2[C@H](Cc3ccccc3)NC(=O)[C@]23C(=O)NCC(=O)N2CCC[C@H]2C(=O)NC/C=C\C/C=C/C3[C@@H]2O[C@]12C (stereo partly drawn)	0.825	-1.82 (inactive)	0.741 (inactive)	-0.173 (inactive)	-0.14 (inactive)	-0.939 (inactive)	1.02 (inactive)	0.741 (inactive)	1.05	-0.258	0.358 (inactive)	0.341	0.876	-2.22 (inactive)	0.353 (inactive)	0.133 (inactive)
COCCOC(=O)N1C(=O)[C@@]2(c3cc(C#CCC(C(=O)OC)C(=O)OC)ccc31)[C@H](C(=O)N1CCCCCCC1)[C@H]1C(=O)O[C@H](c3ccccc3)[C@H](c3ccccc3)N1[C@@H]2c1ccccc1OCCO	0.194	0.63 (inactive)	0.683 (inactive)	0.256 (inactive)	1.45 (inactive)	1.62 (inactive)	-0.82 (inactive)	-1.29 (inactive)	0.0277	0.212	2.48 (inactive)	0.483	-2.4	4.77 (inactive)	0.122 (inactive)	0.0392 (inactive)
COC(=O)[C@@]1(Cc2ccccc2)[C@H]2c3cc(C(=O)N4CCCC4)n(Cc4ccc(C(F)(F)F)nc4)c3C[C@H]2CN1C(=O)c1ccccc1	0.0826	1.18 (inactive)	-0.335 (inactive)	-0.559 (inactive)	-0.374 (inactive)	0.151 (inactive)	0.018 (inactive)	-0.815 (inactive)	-0.578	0.0558	-0.0699 (inactive)	0.723	-1.11	-3.13 (inactive)	-0.0659 (inactive)	0.114 (inactive)
NCCCC[C@@H]1NC(=O)[C@H]2C[C@@H](C(=O)O)[C@@H](c3cccc(OCCO)c3)N2C1=O	-0.578	-0.0349 (inactive)	0.152 (inactive)	-6.64 (inactive)	0.628 (inactive)	1.08 (inactive)	0.191 (inactive)	-0.28 (inactive)	-0.438	0.201	0.505 (inactive)	0.86	-0.0736	6.28 (inactive)	0.0547 (inactive)	-0.62 (inactive)
